The values below come from ChEMBL document CHEMBL1961873, “Compounds: GSK PKIS; Assays: Nanosyn kinase panel” (2012).

For test [1], the target named is Serine/threonine-protein kinase MARK2 (Homo sapiens) (UniProt Q7KZI7). Particulars: at 1 µM.
Test [2] concerns the target PAS domain-containing serine/threonine-protein kinase (Homo sapiens) (UniProt Q96RG2). To be noted: at 0.1 µM.
Test [3] shares this target. To be noted: at 1 µM.
Test [4] has as its target Phosphorylase b kinase gamma catalytic chain, skeletal muscle/heart isoform (Homo sapiens) (UniProt Q16816). Particulars: at 0.1 µM.
Test [5] shares this target. To be noted: at 1 µM.
Test [6] concerns the target T1, Phosphorylase b kinase gamma catalytic chain, liver/testis isoform (Homo sapiens) (UniProt P15735).
T1 sequence (whole entry): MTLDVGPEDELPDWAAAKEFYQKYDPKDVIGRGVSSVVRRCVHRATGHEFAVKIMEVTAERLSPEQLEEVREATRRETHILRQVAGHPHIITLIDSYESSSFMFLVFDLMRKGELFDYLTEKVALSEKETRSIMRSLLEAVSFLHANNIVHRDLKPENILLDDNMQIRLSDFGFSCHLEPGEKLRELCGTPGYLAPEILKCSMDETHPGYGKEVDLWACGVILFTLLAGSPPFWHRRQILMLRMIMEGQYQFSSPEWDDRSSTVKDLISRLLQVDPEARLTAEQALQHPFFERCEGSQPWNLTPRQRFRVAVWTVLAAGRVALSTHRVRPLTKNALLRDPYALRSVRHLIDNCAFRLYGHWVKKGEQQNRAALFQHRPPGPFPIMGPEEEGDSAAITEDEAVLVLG
To be noted: at 0.1 µM.

Test [7] has as its target T1, Phosphorylase b kinase gamma catalytic chain, liver/testis isoform (Homo sapiens). To be noted: at 1 µM.
The target in test [8] is Serine/threonine-protein kinase pim-1 (Homo sapiens) (UniProt P11309). To be noted: at 0.1 µM.
Serine/threonine-protein kinase pim-1 (Homo sapiens), sequence (P11309 whole entry, looked up): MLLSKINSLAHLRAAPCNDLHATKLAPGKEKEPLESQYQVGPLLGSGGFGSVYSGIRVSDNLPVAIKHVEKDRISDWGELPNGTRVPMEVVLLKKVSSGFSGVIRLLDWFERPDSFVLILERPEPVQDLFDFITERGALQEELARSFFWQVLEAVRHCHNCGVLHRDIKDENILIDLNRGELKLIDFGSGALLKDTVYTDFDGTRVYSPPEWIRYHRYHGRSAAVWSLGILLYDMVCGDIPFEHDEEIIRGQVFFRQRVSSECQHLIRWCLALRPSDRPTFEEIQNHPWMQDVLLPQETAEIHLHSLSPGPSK
Test [9] shares this target. Particulars: at 1 µM.
The target in test [10] is Serine/threonine-protein kinase pim-2 (Homo sapiens) (UniProt Q9P1W9). To be noted: at 0.1 µM.
Serine/threonine-protein kinase pim-2 (Homo sapiens), sequence (Q9P1W9 whole entry, looked up): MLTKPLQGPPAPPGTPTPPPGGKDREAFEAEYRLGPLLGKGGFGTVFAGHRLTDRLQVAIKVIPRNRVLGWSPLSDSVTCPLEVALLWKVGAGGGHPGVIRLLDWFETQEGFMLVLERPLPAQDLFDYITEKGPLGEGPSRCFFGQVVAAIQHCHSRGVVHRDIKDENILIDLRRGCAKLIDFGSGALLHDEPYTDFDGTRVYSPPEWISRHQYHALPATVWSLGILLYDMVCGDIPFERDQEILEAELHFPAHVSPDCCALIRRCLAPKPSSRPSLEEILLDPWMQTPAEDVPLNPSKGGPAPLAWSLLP
For test [11] the target is unchanged. Particulars: at 1 µM.
Test [12] concerns the target Serine/threonine-protein kinase pim-3 (Homo sapiens) (UniProt Q86V86). Particulars: at 0.1 µM.
For test [13] the target is unchanged. To be noted: at 1 µM.
The target in test [14] is T2, MAP kinase-activated protein kinase 5 (Homo sapiens) (UniProt Q8IW41).
T2 sequence (whole entry): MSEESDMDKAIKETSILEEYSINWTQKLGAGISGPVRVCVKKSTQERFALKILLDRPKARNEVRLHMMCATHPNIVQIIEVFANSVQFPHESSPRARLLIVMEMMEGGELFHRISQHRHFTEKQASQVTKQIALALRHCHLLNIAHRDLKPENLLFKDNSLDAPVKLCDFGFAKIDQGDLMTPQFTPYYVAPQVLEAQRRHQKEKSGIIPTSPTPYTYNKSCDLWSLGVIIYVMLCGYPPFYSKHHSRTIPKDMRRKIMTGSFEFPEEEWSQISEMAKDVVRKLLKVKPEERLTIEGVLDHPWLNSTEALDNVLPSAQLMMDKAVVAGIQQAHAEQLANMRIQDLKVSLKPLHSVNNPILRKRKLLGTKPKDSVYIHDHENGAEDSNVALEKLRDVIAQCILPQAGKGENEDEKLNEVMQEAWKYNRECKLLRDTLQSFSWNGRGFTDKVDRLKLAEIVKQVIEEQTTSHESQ
Particulars: at 0.1 µM.

Test [15] has as its target T2, MAP kinase-activated protein kinase 5 (Homo sapiens). Particulars: at 1 µM.
The target in test [16] is Serine/threonine-protein kinase SIK1 (Homo sapiens) (UniProt P57059). To be noted: at 0.1 µM.
Serine/threonine-protein kinase SIK1 (Homo sapiens), sequence (P57059 whole entry): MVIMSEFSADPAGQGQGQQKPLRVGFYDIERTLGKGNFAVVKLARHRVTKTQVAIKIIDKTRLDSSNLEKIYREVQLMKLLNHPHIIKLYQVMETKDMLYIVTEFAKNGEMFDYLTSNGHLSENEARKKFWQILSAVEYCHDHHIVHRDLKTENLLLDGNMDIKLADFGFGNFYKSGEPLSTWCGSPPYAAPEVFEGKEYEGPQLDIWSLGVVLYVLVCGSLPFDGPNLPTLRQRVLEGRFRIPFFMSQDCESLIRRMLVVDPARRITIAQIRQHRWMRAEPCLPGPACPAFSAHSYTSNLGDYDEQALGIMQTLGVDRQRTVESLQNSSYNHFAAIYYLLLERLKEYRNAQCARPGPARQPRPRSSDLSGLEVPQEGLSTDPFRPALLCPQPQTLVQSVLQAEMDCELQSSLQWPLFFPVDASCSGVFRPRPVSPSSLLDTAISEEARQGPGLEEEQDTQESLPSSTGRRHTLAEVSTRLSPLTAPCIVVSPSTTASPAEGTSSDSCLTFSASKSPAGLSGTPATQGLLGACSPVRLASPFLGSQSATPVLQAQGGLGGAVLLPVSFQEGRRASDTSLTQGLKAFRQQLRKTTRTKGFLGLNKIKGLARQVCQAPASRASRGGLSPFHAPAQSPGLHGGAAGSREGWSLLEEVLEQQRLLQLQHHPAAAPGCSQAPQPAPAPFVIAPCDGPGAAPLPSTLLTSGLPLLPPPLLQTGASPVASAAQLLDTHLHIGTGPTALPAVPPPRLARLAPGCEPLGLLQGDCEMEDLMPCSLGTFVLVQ
The target is the same in test [17]. Particulars: at 1 µM.
Test [18] has as its target Serine/threonine-protein kinase SIK2 (Homo sapiens) (UniProt Q9H0K1). Particulars: at 0.1 µM.
Test [19] has the same target. To be noted: at 1 µM.
Test [20] addresses T3, Serine/threonine-protein kinase TBK1 (Homo sapiens) (UniProt Q9UHD2).
T3 sequence (whole entry): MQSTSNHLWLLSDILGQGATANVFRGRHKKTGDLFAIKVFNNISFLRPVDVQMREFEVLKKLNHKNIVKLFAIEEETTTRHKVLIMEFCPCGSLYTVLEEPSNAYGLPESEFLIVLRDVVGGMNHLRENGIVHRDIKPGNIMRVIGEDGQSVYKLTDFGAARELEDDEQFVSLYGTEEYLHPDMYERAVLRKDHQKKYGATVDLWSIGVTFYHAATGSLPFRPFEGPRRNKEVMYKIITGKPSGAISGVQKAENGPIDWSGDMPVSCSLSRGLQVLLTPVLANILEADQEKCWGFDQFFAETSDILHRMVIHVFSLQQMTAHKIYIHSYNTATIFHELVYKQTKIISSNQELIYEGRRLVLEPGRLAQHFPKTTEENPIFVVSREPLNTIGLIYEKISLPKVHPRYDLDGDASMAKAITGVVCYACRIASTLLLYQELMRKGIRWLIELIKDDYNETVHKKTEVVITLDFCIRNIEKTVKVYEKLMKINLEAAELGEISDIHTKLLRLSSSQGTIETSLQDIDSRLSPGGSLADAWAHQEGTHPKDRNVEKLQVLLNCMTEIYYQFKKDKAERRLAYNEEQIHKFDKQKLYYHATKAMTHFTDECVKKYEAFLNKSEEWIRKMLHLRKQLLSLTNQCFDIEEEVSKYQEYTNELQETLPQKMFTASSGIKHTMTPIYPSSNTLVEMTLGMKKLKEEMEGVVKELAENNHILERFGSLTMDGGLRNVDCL
To be noted: at 0.1 µM.

Each structure is given as a SMILES string.

Phosphorylase b kinase gamma catalytic chain, skeletal muscle/heart isoform (Homo sapiens), sequence (Q16816 whole entry, looked up, canonical isoform): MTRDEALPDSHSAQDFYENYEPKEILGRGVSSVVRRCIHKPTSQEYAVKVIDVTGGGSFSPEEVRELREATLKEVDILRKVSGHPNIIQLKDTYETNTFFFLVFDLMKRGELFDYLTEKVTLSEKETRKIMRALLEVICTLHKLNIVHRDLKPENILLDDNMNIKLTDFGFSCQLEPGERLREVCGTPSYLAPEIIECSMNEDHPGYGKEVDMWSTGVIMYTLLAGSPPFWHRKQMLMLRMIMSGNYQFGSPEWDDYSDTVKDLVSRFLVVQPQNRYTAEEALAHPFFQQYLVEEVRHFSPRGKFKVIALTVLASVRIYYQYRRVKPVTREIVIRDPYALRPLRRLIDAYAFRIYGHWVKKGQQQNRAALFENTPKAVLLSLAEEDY
Serine/threonine-protein kinase SIK2 (Homo sapiens), sequence (Q9H0K1 whole entry, looked up): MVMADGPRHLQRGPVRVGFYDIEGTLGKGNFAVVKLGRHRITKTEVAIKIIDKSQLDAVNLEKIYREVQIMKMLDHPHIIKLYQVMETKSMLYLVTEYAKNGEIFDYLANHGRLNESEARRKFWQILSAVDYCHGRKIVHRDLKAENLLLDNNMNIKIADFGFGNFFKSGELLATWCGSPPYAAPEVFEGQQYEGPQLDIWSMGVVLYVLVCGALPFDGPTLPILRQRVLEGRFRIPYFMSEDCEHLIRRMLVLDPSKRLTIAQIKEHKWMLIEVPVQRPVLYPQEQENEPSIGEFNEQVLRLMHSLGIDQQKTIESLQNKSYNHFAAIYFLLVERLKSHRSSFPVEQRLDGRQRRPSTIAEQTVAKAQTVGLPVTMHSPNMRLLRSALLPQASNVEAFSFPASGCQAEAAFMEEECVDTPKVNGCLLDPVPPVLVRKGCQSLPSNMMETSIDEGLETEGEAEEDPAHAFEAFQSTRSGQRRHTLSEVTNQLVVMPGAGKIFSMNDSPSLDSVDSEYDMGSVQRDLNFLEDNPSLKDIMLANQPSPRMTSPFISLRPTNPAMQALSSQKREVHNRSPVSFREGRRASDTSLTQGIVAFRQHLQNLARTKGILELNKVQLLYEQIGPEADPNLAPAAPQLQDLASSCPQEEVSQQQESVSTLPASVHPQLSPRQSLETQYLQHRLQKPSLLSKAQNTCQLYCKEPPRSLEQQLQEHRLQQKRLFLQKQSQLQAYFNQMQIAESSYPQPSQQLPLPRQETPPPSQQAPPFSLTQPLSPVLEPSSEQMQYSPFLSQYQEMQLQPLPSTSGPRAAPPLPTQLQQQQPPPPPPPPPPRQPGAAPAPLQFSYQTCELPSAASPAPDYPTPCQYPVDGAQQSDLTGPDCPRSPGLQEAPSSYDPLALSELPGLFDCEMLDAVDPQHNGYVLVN
PAS domain-containing serine/threonine-protein kinase (Homo sapiens), sequence (Q96RG2 whole entry, the tested form may be a part): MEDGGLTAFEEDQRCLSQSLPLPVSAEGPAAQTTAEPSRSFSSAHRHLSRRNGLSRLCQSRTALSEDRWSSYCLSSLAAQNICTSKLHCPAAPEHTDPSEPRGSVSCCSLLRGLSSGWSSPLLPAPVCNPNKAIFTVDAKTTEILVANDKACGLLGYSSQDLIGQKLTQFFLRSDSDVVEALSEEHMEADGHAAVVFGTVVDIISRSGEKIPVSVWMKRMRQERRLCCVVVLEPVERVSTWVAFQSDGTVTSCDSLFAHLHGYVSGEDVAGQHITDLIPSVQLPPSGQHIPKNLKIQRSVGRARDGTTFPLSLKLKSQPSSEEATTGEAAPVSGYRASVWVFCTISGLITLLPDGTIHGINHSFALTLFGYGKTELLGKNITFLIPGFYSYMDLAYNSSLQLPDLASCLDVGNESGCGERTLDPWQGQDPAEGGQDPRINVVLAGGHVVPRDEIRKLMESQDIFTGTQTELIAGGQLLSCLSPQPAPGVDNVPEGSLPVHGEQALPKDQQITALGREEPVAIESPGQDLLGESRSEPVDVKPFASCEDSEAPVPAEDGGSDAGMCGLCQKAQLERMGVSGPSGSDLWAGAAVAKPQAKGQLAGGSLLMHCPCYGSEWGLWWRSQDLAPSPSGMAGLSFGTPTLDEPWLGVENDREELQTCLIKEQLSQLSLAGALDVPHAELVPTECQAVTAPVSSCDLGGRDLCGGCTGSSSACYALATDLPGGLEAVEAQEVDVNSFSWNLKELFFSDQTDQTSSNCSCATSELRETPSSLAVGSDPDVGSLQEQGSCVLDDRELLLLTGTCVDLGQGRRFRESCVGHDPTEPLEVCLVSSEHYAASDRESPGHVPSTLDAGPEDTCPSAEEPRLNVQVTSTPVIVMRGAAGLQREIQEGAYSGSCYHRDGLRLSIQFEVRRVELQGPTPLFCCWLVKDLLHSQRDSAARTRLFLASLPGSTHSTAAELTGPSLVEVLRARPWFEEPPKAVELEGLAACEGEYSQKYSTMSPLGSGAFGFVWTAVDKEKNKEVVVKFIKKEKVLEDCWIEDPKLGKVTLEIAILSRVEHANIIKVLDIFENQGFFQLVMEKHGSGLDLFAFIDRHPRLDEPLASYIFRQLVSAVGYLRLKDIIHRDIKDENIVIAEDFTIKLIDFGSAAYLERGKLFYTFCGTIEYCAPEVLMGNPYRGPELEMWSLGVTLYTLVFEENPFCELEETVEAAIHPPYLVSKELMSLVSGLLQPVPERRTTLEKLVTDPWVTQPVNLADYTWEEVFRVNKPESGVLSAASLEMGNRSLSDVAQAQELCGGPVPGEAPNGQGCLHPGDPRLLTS

As to `COc1ccccc1Nc1ncc(-c2ccccc2)o1`, the inhibition in test [1] is 3.48%; in [2], -0.06%; in test [3] it was 1.05%; in test [4], 8.92%; in test [5] it was 13.1%; in test [6] it was 5.65%. Moreover, the inhibition in test [7] worked out at 5.8%; in test [8] it was 0.63%; in [9], 1.55%; in test [10] it was 0.78%; in test [11], 0.53%; in [12], 0.22%. The inhibition is 0.86% in [13]; 2.09% in [14]; 1.9% in test [15]; -1.04% in [16]; 14.1% in test [17]; 1.94% in [18]. Also, the values for the inhibition in [19] and in [20] were 5.2% and 1.18%, respectively.

Turning to `CCc1cccc(NC(=O)Nc2ccc(Oc3ccc4nc(NC(=O)OC)[nH]c4c3)cc2)c1`, the inhibition is -0.89% in [1]; 1.41% in test [2]; 1.44% in test [3]; -0.84% in [4]; 2.94% in test [5]; 3.07% in test [6]. The inhibition in [7] is 3.57%; in test [8], 1.27%; in test [9], 0.49%; in test [10], -0.87%; in test [11] it was -0.24%; in test [12], 1.1%. Further, the inhibition in [13] was 3.52%; in test [14], 0.32%; in [15], 0.96%; in [16], 2.06%; in test [17], 2.27%; in test [18], 1.99%. The inhibition in [19] was 0.48%; in [20], 0.31%.

Turning to `NS(=O)(=O)c1ccc(N/N=C2\C(=O)Nc3ccc(C(=O)NCCc4c[nH]cn4)cc32)cc1`, the inhibition in test [1] was 40.4%; in [2], 0.48%; in test [3] it was -3.06%; in test [4] it was 14.2%; in test [5], 58.7%; in [6], 8.35%. The inhibition in [7] is 24%; in [8], 10.5%; in [9], 51.7%; in [10], 3.79%; in [11], 24.7%; in [12], 4.71%. For the same compound, the inhibition in [13] is 44.7%; in test [14], 1.41%; in test [15] it was 2.5%; in test [16], 11.7%; in test [17], 32.5%; in test [18], 6.36%. Also, the inhibition amounted to 16.9% in test [19] and 3.67% in test [20].

With `CC(=O)Nc1cccc(C#Cc2cncnc2Nc2ccc(OCc3cccc(F)c3)c(Cl)c2)n1`, the inhibition is -0.36% in [1]; 1.79% in test [2]; 6.21% in [3]; 1.84% in test [4]; 3.66% in [5]; 0.59% in test [6]. Further, the inhibition is 6.86% in test [7]; 1.5% in test [8]; 0.89% in test [9]; 0.58% in test [10]; -0.75% in [11]; 5.22% in test [12]. The inhibition in [13] was 9.04%; in test [14], 0.35%; in test [15] it was 2.24%; in [16] it was -2.62%; in test [17], -1.96%; in test [18] it was -4.28%. In addition, the inhibition is -0.46% in [19] and 1.99% in test [20].

For the compound `COc1ccc(-c2coc3ncnc(N)c23)cc1`, the inhibition was 2.28% in test [1]; -0.15% in [2]; -1.42% in [3]; 3.44% in [4]; 6.53% in [5]; 4.41% in test [6]. The inhibition in test [7] was 2.09%; in test [8], 1.29%; in test [9], 1.42%; in [10] it was 0.43%; in test [11], 1.01%; in test [12] it was -0.83%. Also, the inhibition was -1.2% in [13]; 0.93% in test [14]; 0.22% in [15]; 1.16% in [16]; 10.4% in test [17]; 5.46% in test [18]. In addition, the inhibition is 7.65% in test [19] and -0.45% in test [20].

Consider `COc1ccc(COc2ccc(Cc3cnc(N)nc3N)cc2OC)cc1`, for which the inhibition in [1] is 3.13%; in test [2], 1.77%; in [3], 0.54%; in test [4], -0.96%; in test [5], 1.56%; in test [6] it was 1.58%. The inhibition in test [7] was -1.66%; in test [8] it was 1.34%; in [9], 0.49%; in test [10], 2.71%; in [11] it was 3.29%; in test [12], 2.12%. For the same compound, the inhibition in test [13] was 0.23%; in [14] it was -0.2%; in [15], -1.74%; in test [16], -2.62%; in test [17], 2.92%; in test [18] it was -5.52%. For the same compound, the inhibition in [19] is -1.07%; in test [20], 2.12%.
